The record followed here is PubChem BioAssay AID1813 (Broad Institute, 2009).

Structures are written as SMILES. In all, about 300,000 compounds went through this assay and about 2,500 (0.83%) were called active. Cut-off read from the data, not from the text of the source: active = inhibition above about 60%; inconclusive = no clear call, values can overlap the other calls; inactive = below that. Only a selection was taken, and actives are over-represented in it overall.

A short description of the test: MLPCN primary screen, SNCA 5' untranslated region (AID 1813).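 Note: H4 neuroglioblastoma cells stably carrying SNCA 5'UTR luciferase fusion; 0% = DMSO wells and 100% = positive control.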 The note with it: alpha-synuclein 5'UTR reporter, inhibitor activity; stronger effect = higher value; tested at 7.5 µM.
Usually inhibition stands for the drop in the measured response relative to a control, in per cent. For `S=c1[nH]c(-c2cccs2)cn1-c1ccccc1`, the inhibition was -60.3% (inactive).

`CC1(c2ccc(Cl)cc2)NC(=O)N(CC(=O)c2ccc3c(c2)OCO3)C1=O` (stereo unspecified): the inhibition is -7.93% (inactive).

Regarding `Cc1ccc(NC(=O)CCC(=O)c2ccc(Br)cc2)cc1`, the inhibition was 1.65% (inactive).

With `Cc1nn(C)c(C)c1CN(C(=O)CCc1nnc(Cc2c[nH]c3ccccc23)o1)C(C)C`, the inhibition was 13.9% (inactive).

Turning to `CC(C)(C)C(=O)Nc1ccc(-c2cn3cccnc3n2)cc1`, the inhibition was -130% (inactive).

As for `CC[n+]1cc(C)ccc1/C=C/c1ccc(N(C)C)cc1`, the inhibition was 90.6% (active).

In the case of `CN(C)c1ccc(/C=N\S(=O)(=O)c2ccccc2)cc1`, the inhibition is -6.91% (inactive).

For `CC(=NCc1ccco1)c1c(C(F)(F)F)[nH]n(-c2nc3ccccc3s2)c1=O`, the inhibition was -117% (inactive).

Turning to `Cc1ccc(C)c(NC(=O)COC(=O)Cn2c(C)csc2=O)c1`, the inhibition was 3.94% (inactive).

On to `Cc1oc2c(c1C(=O)N1CCOCC1)C(=O)c1ccccc1C2=O`, for which the inhibition is 101% (active).

Consider `Cc1ccc(CNC(=O)c2ccc3c(c2)S(=O)(=O)c2ccccc2C3=O)cc1`, for which the inhibition was 5.46% (inactive).

For `COc1ccc(Nc2cc(C)nc(-n3nc(C)cc3C)n2)cc1`, the inhibition is 92.8% (active).

With `CN(C)c1ccc(C(CNC(=O)c2ccc(F)cc2)c2c[nH]c3ccccc23)cc1` (stereo unspecified), the inhibition was 4.86% (inactive).

In the case of `COc1ccc(S(=O)(=O)N(C)CC(=O)NCCCN2CCOCC2)cc1Cl`, the inhibition was 6.18% (inactive).

`Nc1nc(Nc2ccccc2F)nc(NC2CCCCC2)c1[N+](=O)[O-]`: the inhibition was 30.2% (inactive).

Consider `Cc1ccc(CNC(=O)CCNS(=O)(=O)c2cccc3nonc23)cc1`, for which the inhibition was 9.75% (inactive).

For the compound `CCC(C)(C)c1ccc(Oc2ccc(NC(=O)COC(=O)C3=COCCO3)cc2)cc1`, the inhibition was 90.6% (active).

For `COc1cc2cc(C(=O)N/N=C/c3cccc(OC)c3OC)[nH]c2cc1OC`, the inhibition was 22.3% (inactive).

In the case of `COc1ccc(Cc2nnc(NC(=O)c3ccc(OC)cc3OC)s2)cc1`, the inhibition is -62.4% (inactive).

As to `CCN1CCN(CC(=O)c2cc(OC)c(OC)c(OC)c2)CC1`, the inhibition is -44% (inactive).

In the case of `CN(NC(=O)c1ccccc1)c1nc2ccccc2nc1C(F)(F)F`, the inhibition was -26.7% (inactive).

As to `CN(C)c1nc(N)nc(CSc2ccccn2)n1`, the inhibition was -19.1% (inactive).

Consider `Cc1cccc(-c2nc(Nc3ccc(O)cc3)c3ccccc3n2)c1`, for which the inhibition is 2.9% (inactive).

Regarding `Cc1noc(C)c1/C=N/Nc1ccc2ccccc2n1`, the inhibition was -146% (inactive).

For the compound `CC(C)C(NS(=O)(=O)c1cccs1)C(=O)Nc1nc(C(C)(C)C)cs1` (stereo unspecified), the inhibition is 24.5% (inactive).

Take `COc1ccc(CCNC(=O)c2c(C)nn(-c3ccccc3)c2Cl)cc1`: the inhibition was 14.8% (inactive).

For `Nc1nonc1-n1nnc(C(=O)N/N=C/c2ccccc2O)c1CN1CCCC1`, the inhibition was 14.3% (inactive).

On to `CCOc1ccccc1NC(=O)Cc1cccs1`, for which the inhibition was 19.4% (inactive).

Regarding `COc1ccc(NS(=O)(=O)c2cc3c(cc2C)N(C(C)=O)CCO3)cc1`, the inhibition was 11.8% (inactive).

`Cc1ccc2nc(-c3ccc(SCC(=O)Nc4cc(C)on4)nc3)[nH]c2c1`: the inhibition was -160% (inactive).

As for `COc1ccc(C2CC(=O)Nc3cc(C)c(C)cc32)c(OC)c1OC` (stereo unspecified), the inhibition was 22.4% (inactive).

With `CC12CN3CCN(CC(C3)/C1=N\NC(=O)c1ccccc1N)C2`, the inhibition is -83.3% (inactive).

With `O=C(CN1C(=O)c2ccccc2S1(=O)=O)NC1CCCCC1`, the inhibition is 6.72% (inactive).

For the compound `CCOc1ccc2nc(N(CCCN(C)C)C(=O)c3ccc(C(=O)c4ccccc4)cc3)sc2c1`, the inhibition was 90.2% (active).

On to `CCc1cc(-c2nnc(SCC(=O)NC3CC3)n2C)cs1`, for which the inhibition was -4.18% (inactive).

`Cc1ccc2nc(-c3ccncc3)cc(C(=O)Nc3ccc(OC(F)F)cc3)c2c1`: the inhibition is 67.6% (active).

`CN(CC(=O)NNC(=O)CNC(=O)c1ccccc1Cl)S(=O)(=O)c1ccc(Cl)cc1`: the inhibition is -12.7% (inactive).

As to `CN1CCN(C2Cc3ccc(Cl)cc3Sc3ccc(F)cc32)CC1` (stereo unspecified), the inhibition was 104% (active).

As to `Cc1nn(CC(=O)Nc2nc3ccccc3s2)c(C)c1[N+](=O)[O-]`, the inhibition is 5.8% (inactive).

As for `CSc1nc2ccc(S(=O)(=O)N3CCc4ccccc43)cc2s1`, the inhibition is 1.39% (inactive).

Take `CSc1nnc(NC(=O)c2nc(S(=O)(=O)Cc3ccc(C)cc3)ncc2Cl)s1`: the inhibition is -15.6% (inactive).

As to `Oc1cccc(/C=N/Nc2ccc(Cl)nn2)c1O`, the inhibition was -6.82% (inactive).

For `CCN(CC)CCOc1ccc2c(c1)C(=NNC(=O)c1ccccn1)c1cc(OCCN(CC)CC)ccc1-2`, the inhibition is 109% (active).

In the case of `CNC(=O)c1csc(Cc2c(Cl)sc3ccc(Cl)cc23)n1`, the inhibition is -10.2% (inactive).

As for `O=C(COC(=O)c1ccc(Cl)nc1)NCc1ccc2c(c1)OCO2`, the inhibition was 17.3% (inactive).

Turning to `Cc1c(Cl)c([N+](=O)[O-])nn1Cc1ccc(C(=O)N/N=C\c2cc(Cl)ccc2O)o1`, the inhibition is 81.2% (active).

In the case of `CC(CNS(=O)(=O)c1ccc(Br)cc1)CN(C)C` (stereo unspecified), the inhibition was 22% (inactive).

Regarding `COC(=O)c1c(NC(=O)c2ccc(S(=O)(=O)N3CCOCC3)cc2)sc2c1CCN(C(C)C)C2`, the inhibition was -85.3% (inactive).

Consider `COc1cc(N=Cc2c(O)[nH]c3ccccc23)cc(OC)c1OC`, for which the inhibition is 81% (active).

With `COc1cccc(/C=N/Nc2cc(C)nc(-c3ccccc3O)n2)c1O`, the inhibition is 82.8% (active).

Turning to `O=C(c1ccc(OC2CCN(C/C=C/c3ccc(F)cc3)CC2)cc1)N1CCCCC1`, the inhibition is -17.6% (inactive).

As to `CCC(=O)NC(Nc1nc2ccc(C)cc2s1)(C(=O)OC)C(F)(F)F` (stereo unspecified), the inhibition was 13% (inactive).

Take `COc1ccccc1C(=O)NNC(=O)CCN1C(=O)/C(=C\c2ccccc2)SC1=S`: the inhibition is 8.03% (inactive).

Take `Cc1ccc2sc(N(CCN(C)C)C(=O)/C=C/c3cccs3)nc2c1C`: the inhibition is -3.93% (inactive).

For the compound `CC(=O)c1ccc(S(=O)(=O)N2CCN(c3nc4c(C)c(C)ccc4cc3C#N)CC2)cc1`, the inhibition was 15.2% (inactive).

With `Cc1ccc2nc(-c3ccncc3)cc(C(=O)Nc3ccncc3)c2c1`, the inhibition is 5.38% (inactive).

Take `Oc1c(CN2CCN(c3ccc(F)cc3)CC2)cc(Cl)c2cccnc12`: the inhibition is 69.6% (active).

Turning to `CC1CN/C(=C\C(=O)c2ccc(Br)cc2)C(=O)N1` (stereo unspecified), the inhibition is 62% (active).

For `COc1ccc(CC(=O)NC(C)CCc2ccccc2)cc1` (stereo unspecified), the inhibition is 1.27% (inactive).

With `O=c1c2ccccc2nc2n1C1(CCCCC1)Cc1ccccc1-2`, the inhibition was 0.0175% (inactive).

In the case of `CC(C)(C)NC(=O)NC(=O)CN1CCC(Cc2ccccc2)CC1`, the inhibition was 17.3% (inactive).

Consider `CN(CC(=O)NCc1ccncc1)S(=O)(=O)c1ccc(Br)cc1`, for which the inhibition is -15.9% (inactive).

Regarding `CCOC(=O)c1c(NC(=O)c2ccc(S(=O)(=O)N(C)CC3CCCO3)cc2)sc2c1CC(C)(C)NC2(C)C` (stereo unspecified), the inhibition is 0.581% (inactive).

With `C[C@H](NC(=O)c1nc[nH]c1C(=O)NCC(=O)OC(C)(C)C)c1ccccc1`, the inhibition was 24.4% (inactive).

Regarding `Cc1ccc(C(C)C)c(OCc2nnc(SCC(=O)Nc3nccs3)n2C)c1`, the inhibition was -2.72% (inactive).

With `CN1CN(C)c2ccc([N+](=O)[O-])c3cccc1c23`, the inhibition was 35.2% (inactive).

Consider `CCOc1cc(N2CCOCC2)c(OCC)cc1NC(=O)c1cc(C)nc2ccccc12`, for which the inhibition is 7.38% (inactive).

As to `O=C(Nc1ccc(NC(=O)c2ccccc2F)cc1)c1ccccc1F`, the inhibition was -42.3% (inactive).

As to `CSCc1nnc(NC(=O)c2ccc(S(=O)(=O)N3CCCCC3C)cc2)o1` (stereo unspecified), the inhibition is 14.5% (inactive).

Turning to `CCOc1cccc(/C=C/c2ccc3ccccc3n2)c1OC(C)=O`, the inhibition is 49.2% (inactive).

On to `CCOC(=O)N1CCN(C(=O)C(=O)Nc2sc3c(c2C#N)CC(C)(C)OC3)CC1`, for which the inhibition is -17.6% (inactive).
